Experimental data as given in PubChem BioAssay (NCATS).
Records with an inconclusive call do not appear. Unmarked numbers belong to inactive results. The call rests on the fitted dose curve; in most records, active means well fitted cell-killing curve with a large enough effect; inconclusive means small, poorly fitted or top-dose-only effect; inactive means flat fitted curve, though single readings scatter.

Assay: Cell Viability - LYMP1-002 - Assay at 16 hr (AID 948);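 further: 0% = DMSO alone and full effect = 92 µM tetraoctylammonium bromide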
Conditions: LYMP1-002 lymphoblastoid cell viability; series mostly up to 92.2 µM; activity change, negative = cytotoxicity: at the top concentration
Description: NIH Chemical Genomics Center [NCGC]
NIH Molecular Libraries Screening Centers Network [MLSCN]
National Institutes of Environmental Health Sciences [NIEHS]
National Toxicology Program [NTP]
We have developed a 1536-well cell-based assay for quantitative high throughput screening (qHTS) against a number of cell lines to determine in vitro cytotoxicity of small molecules. This particular assay uses a human lymphoblastoid cell line (LYMP1-002) purchased from Coriell Institute for Medical Research.
NCGC Assay Protocol Summary:
The CellTiter-Glo luminescent cell viability assay (Promega) is a homogeneous method to measure the number of viable cells in culture. The end point readout of this assay is based on quantitation of intracellular ATP, an indicator of metabolic activity, using the luciferase reaction. Luciferase catalyzes the oxidation of beetle Luciferin to oxyluciferin and light in the presence of ATP. The luminescent signal is proportional to amount of ATP present.
Using the CellTiter-Glo luminescent cell viability assay, the amount of cellular ATP was measured in the lymphoblastoid cell line with complete culture medium following compound treatment for 16 hours. The assay was performed in opaque white Kalypsys 1536-well plates. In the screen, tetraoctylammonium bromide was used as positive control. Library compounds were measured for their ability to cause acute toxicity in the cell line, as reflected by a decrease in intracellular ATP levels, in a concentration-dependent manner. […] AC50 values were determined from concentration-response data modeled with the standard Hill equation.
qHTS protocol for CellTiter Glo lymphoblastoid cellular assay
[Step] [Parameter] [Value] [Description]
1. Reagent; 5 uL; 2500 lymphoblastoid cells/well
2. Time; 5 hr; 37 C incubation
4. Controls; 23 nL; Tetraoctylammonium bromide 6.4pM to 92 uM
5. Time; 16 hr; 37 C incubation
6. Reagent; 5 uL; CellTiter Glo reagent
7. Time; 30 min; Room Temperature
8. Detection; Luminescence; Viewlux plate reader
Keywords: cell viability, cytotoxicity, lymphoblastoid cell line, luminescence, NTPHTS, NTPHTS_NCGC, NIEHS, DSSTox, MLSMR, MLSCN, NIH Roadmap, qHTS, NCGC

SMILES	activity change, negative = cytotoxicity [%]
CCOCCOCC	0.658
CCCCC(CC)COCC1CO1 (stereo not given)	-2.28
CC(C)(O)C(=O)O	-5.88
CC(=O)CC(C)C	-5.89
Nc1c(Cl)cc(Cl)cc1Cl	-2.48
CCC1CO1 (stereo not given)	-5.97
CCCCC(C=O)CC (stereo not given)	-7.6
Cc1c(N)cccc1N	-2.59
O=[N+]([O-])c1ccccc1CCO	-5.32
CC(=O)c1cccc([N+](=O)[O-])c1	-8.95
O=C(O)/C=C/C(=O)O	-1.96
CC(C)Nc1ccccc1	1.34
O=C(O)c1ccccc1[N+](=O)[O-]	-2.8
CCCCCNCCCCC	-2.58
C=C(C)OC(C)=O	-3.03
CCC=O	-5.24
O=C(O)c1ccc(Cl)cc1Cl	-2.48
O=C1OC(=O)c2c(Br)c(Br)c(Br)c(Br)c21	-3.42
Nc1ccc([N+](=O)[O-])c(N)c1	1.88
Clc1ccc(Cl)c(Cl)c1Cl	-0.49

SMILES	activity change, negative = cytotoxicity [%]
CC(CCl)OC(C)CCl (stereo not given)	-8.16
CCN(Cc1ccccc1)c1ccccc1	-2.9
C=CCCCCCCC=C	-3.47
Cc1ccc2ncccc2c1	-6.55
CC(C)Cc1nccs1	-6.5
CN(C)c1cccc(O)c1	-8.33
Cc1ccc(C)cc1	-4.62
CCCCCCC=O	-1.3
Cc1ccc(C#N)cc1	-2.59
C[C@@H]1O[C@@H](O[C@@H]2[C@@H](O)[C@H](OCCc3ccc(O)c(O)c3)O[C@H](CO[C@@H]3O[C@H](CO)[C@@H](O)[C@H](O)[C@H]3O)[C@H]2OC(=O)/C=C/c2ccc(O)c(O)c2)[C@H](O)[C@H](O)[C@H]1O	-3.35
C=CCOC(=O)COCCC(C)C	-4.39
Cc1ccccc1C#N	-2.74
C=CCCCC	-2.81
N#Cc1ccccc1	-0.32
NC(=O)c1cccc([N+](=O)[O-])c1	0.167
C=CCOC(=O)CCCCCCCC	-6.03
O=Cc1ccc(C(=O)O)cc1	-6.23
O=C(O)CNC(=O)c1ccc([N+](=O)[O-])cc1	-6.86
CCCCC(CC)CO (stereo not given)	0.517
ON=C1CCCCC1	-1.04
